Experimental data from article PMC3795721, “Screening for Protein-DNA Interactions by Automatable DNA-Protein Interaction ELISA”.

What follows are sequences tested against AT4G31550 (Arabidopsis thaliana, UniProt Q9SV15 228-325) (assay: DPI-ELISA; DPI-ELISA, streptavidin 384-well plate, 1-2 pmol biotinylated dsDNA per well, crude native E. coli extract, anti-His detection; buffer as in Brand et al. [46],; high values mean tight binding). Settings: tags: C-terminal His (pET-DEST42); label: 5' biotin on forward strand; dsDNA, one strand shown.
Chain of AT4G31550 (Q9SV15 228-325): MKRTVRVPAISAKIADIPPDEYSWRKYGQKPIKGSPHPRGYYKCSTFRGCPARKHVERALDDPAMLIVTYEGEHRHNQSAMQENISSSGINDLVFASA

Sequence	binding signal [absorbance]
AAAAAAACTCTAGGTCAATATTATTCAAAA	3.11 ± 0.636
AAAAAAGCCGTGGGTGATGGTCACAGAAAA	0.56 ± 0.113
AAAAAAGCTCCCGTCTCTTAGTTCTAAAAA	0.695 ± 0.12
AAAAAAAGTTCGCGGATTTCGGCCATAAAA	0.685 ± 0.148
AAAAAAGCATATCTTCAGAACTTGCCAAAA	0.625 ± 0.0778
AAAAAATAGCGACTTCGACTCTCAGTAAAA	0.76 ± 0.0707
AAAAAATATTCGCCGGTAGCCACGCTAAAA	0.565 ± 0.12
AAAAAACCGAGTGTTGCCAGTTGCAGAAAA	0.655 ± 0.0919
AAAAAATCCATGTTTAAGCTGGTCTCAAAA	0.695 ± 0.148
AAAAAATCCATTCTTCGCGTTTATCCAAAA	0.53 ± 0.0849
AAAAAAGAGAATTGTCAGTGCCCAACAAAA	0.705 ± 0.106
AAAAAAGGCGGTCGTAGTTGTGGGAGAAAA	1.14 ± 0.0849
AAAAAACCCATCCTTCGTTCCATCGTAAAA	0.76 ± 0.141
AAAAAATCGGGGATCCGGGCGGTTGCAAAA	0.665 ± 0.12
AAAAAATGCAGACCTTCAGCTGGGTAAAAA	0.58 ± 0.0141
AAAAAAGTTCGTGCTTAACCCAGTTTAAAA	0.69 ± 0.099
AAAAAAGGGTCGCTGTGAGCTCATGAAAAA	0.575 ± 0.12
AAAAAATTTATACTTGATCCTGGCTTAAAA	0.575 ± 0.0636
AAAAAACTTGCTCCTCCGTTTTACTCAAAA	0.775 ± 0.276

Sequence	binding signal [absorbance]
AAAAAATCGGTACGCACCCCGGACTCAAAA	0.73 ± 0.184
AAAAAACGGAAGATCGTGACTGCTAGAAAA	0.715 ± 0.0354
AAAAAACTCGACATAGAATGCGGAAAAAAA	0.655 ± 0.106
AAAAAACCGTCTTATCTCTCGTCCCTAAAA	0.565 ± 0.12
AAAAAACGCATCATAGCTACGCCCCAAAAA	0.62 ± 0.0849
AAAAAATCAGTCTGAGACTTACAACTAAAA	0.84 ± 0.283
AAAAAACATTCCTAGTTCATGTTACTAAAA	0.665 ± 0.134
AAAAAAACTCACGGCGTCACTATGGTAAAA	0.585 ± 0.12
AAAAAACCACCCAGTCTGTTTCTACTAAAA	0.54 ± 0.141
AAAAAACCTTCCCCCTCTTCTGCCTTAAAA	0.665 ± 0.0354
AAAAAACTGCTTGCCCCTGTCTCCATAAAA	0.67 ± 0.17
AAAAAATTAGCTTATCCTTGCTTGTGAAAA	0.655 ± 0.134
AAAAAACCCCAGATTTCCAGCAGTTCAAAA	0.945 ± 0.629
AAAAAATACTGGCTGTCTCGTTCACAAAAA	0.615 ± 0.0778
AAAAAAGGCTTCCACTTTGAGTTTGCAAAA	0.57 ± 0.099
AAAAAAAGTTGTACTTATTATACTTTAAAA	0.53 ± 0.113
AAAAAAAAGCTTCGGAGTCTTGAGAAAAAA	0.685 ± 0.0354
AAAAAATGTGCCCGTGTGTGCTCGCGAAAA	0.73 ± 0.0849
